Among all 53,000 sequences or so, about 3,700 (7%) were called active. The sample as a whole holds a higher share of actives than the screen did. A number with no mark means an inactive call.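 Rule for the calls: active = gene knockdowns whose robust z-score for IL-1 alpha signal is at least 2 or at most -2, so actives lie on both sides; inactive = the rest.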
Test: Components of the Cytosolic LPS Sensing Pathway: Gene Identification via Genome-wide siRNA Screen;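 note: robust z of the log signal after scaling to non-targeting control siRNA wells of the plate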
Conditions: RAW264.7 macrophages, IL-1a HTRF, actives lie on both sides, screened at 100 nM (by protocol), cells primed 5 h with Pam3CSK4 first
Procedure, shortened: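 RAW264.7 mouse macrophages reverse-transfected with single siRNAs (100 nM final) for 48h, primed with Pam3CSK4 for 5 hours, then transfected with LipidA for 24 hour. Supernatant IL-1a read by HTRF; values normalized to negative-control median, log-transformed robust z-scores.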
Sequence GGAAGAAAAGGGAUAUCAGTT against Xirp1 has a z-score of 0.253.
With GGUGAAUUUCCUUCUACAUTT against Tas1r1 the z-score was -1.56.
GGAAAUUAGUGCUGGGCGUTT against Erbb3 gave a z-score of 0.424.
In the case of GCGCUUCCAAUAACAAAAATT against 1700123L14Rik, the z-score is reported as -2.19 (active).
With GGAUCUUCGUACUAGAGGCTT against Cenpx the z-score was 0.0358.
CGCAUGUUCAUAGGACUGCTT against Olfr1420 gave a z-score of 0.453.
For GCACCAUUUUGAUCGUCAUTT against Olfr519, the z-score was 0.341.
For GGACUUGUCCGCUCAUUGGTT against Usp54, the z-score was -1.13.
For GGAAGACAAUGGUGUGAAATT against Pgm3, the z-score was -0.74.
Sequence GCUCGCACAGAAGUUACAATT against Lrrc42 has a z-score of -0.486.
In the case of GGGCACACCCAUGAAGACATT against Hnf1a, the z-score is reported as 4.58 (active).
In the case of CGUGAUCCCACAGAUGUAGTT against Csrp3, the z-score is reported as -0.649.
With GGCAGCAUUAAAACUUAAGTT against Chtop the z-score was 2.71 (active).
For CGUGAUUGAAUCUCAGGAGTT against Spata24, the z-score was -2.14 (active).
With GGCCUUGAAGGAGAUGCUATT against Rell2 the z-score was 0.887.
Sequence GGAGACAGAAUCAUAGUUATT against Sh3yl1 has a z-score of 0.0505.
For CCUACACCUAGAAAUCUAGTT against Gpr3, the z-score was 1.52.
Sequence GGAUAAUGAAGAAUGCCAATT against Abca4 has a z-score of -0.533.
In the case of GGACUCAGAAGUGAACAUATT against Spata7, the z-score is reported as -0.916.
Work on CGGAAAAUCCUGCCUCCCUTT against S100pbp yielded a z-score of -0.36.
Sequence GCUUAGGAAUGGCGACAACTT against Vmn1r188 has a z-score of -0.413.
For GCUGGUGUCUUAUGGCCUATT against 9130008F23Rik, the z-score was -2.02 (active).
For GGCAUCCAUGUGCUCUUUCTT against Tex13a, the z-score was -2.49 (active).
For GGCCUAUCUUCUUUACAUATT against Ctbs, the z-score was 0.348.
Sequence CCUACGUGAUCAACAAGCATT against Fxn has a z-score of 0.682.
With GCAGUUAUGUUAUAGCUGCTT against Ctu2 the z-score was 0.0152.
GGCAGAUUCAGACCUUCGATT against Sult1c2 gave a z-score of -0.753.
In the case of GCUUCAAUGAGGAGUAUCUTT against Smpdl3b, the z-score is reported as -0.617.
With GGAACUUGGCCUACUUAUGTT against C130071C03Rik the z-score was 0.718.
In the case of GGAAAUCGAGGUUACAAGUTT against Isy1, the z-score is reported as -2.64 (active).
For GGAUGAUUUAUGGUUACUGTT against Vmn1r80, the z-score was 2.01 (active).
For GCUUUUUAUCCGUGUCGAUTT against 4930474N05Rik, the z-score was 0.501.
Sequence GGAAAUUGUCUUUGGCUUUTT against Otop1 has a z-score of -0.0923.
Work on GCGGACAUGAGUUUGAAUGTT against Bnipl yielded a z-score of -0.858.
With GCGUGAGUCCCUAUAUGAATT against Tmem177 the z-score was 2.98 (active).
Work on GGUCCCUGUGAACAAGCUGTT against Serpinf1 yielded a z-score of 1.12.
In the case of GGGAGUAUUACCUCCUUCATT against Igbp1b, the z-score is reported as 0.00303.
With CCUUCUACUAAUCAAGAGATT against Sparc the z-score was -0.578.
GGUUAAAAGCCAUGUGUAATT against Pggt1b showed a z-score of -0.151.
For GCUAGUCUACCCAAGUGACTT against Dennd6b, the z-score was 4.35 (active).
With GCAUGGUAUCAGGUACAUATT against Med9 the z-score was 2.2 (active).
GGCCCAUCACUUACUAAAGTT against Exoc3l showed a z-score of 0.224.
Sequence GGAGAUGGCUAUAUUCUGATT against Lipa has a z-score of 0.0668.
CGUAGAGCUCAGAGAAUUCTT against Dhx58 showed a z-score of 0.614.
GGAUUUCACUUGAGAAUGATT against Grem1 showed a z-score of -0.905.
Work on GUCUUGCGUGACAACAUCCTT against H4c14 yielded a z-score of 0.718.
With GGUGGAGGCAGGAAAAUCUTT against Mrpl57 the z-score was -0.808.
In the case of GGUGAUCACUCUCUCUGAATT against Olfr187, the z-score is reported as -0.975.
With GGCAUUCAAACCUCUCGUGTT against Dcn the z-score was -0.921.
In the case of GACUAACCAGAUGAAAGUCTT against Vmn1r11, the z-score is reported as -0.66.
In the case of GCGAUUCGUCUUCGAGUUCTT against Fam161a, the z-score is reported as 0.483.
Sequence CCCUCAGUUGGUCACAUGUTT against Mpc1 has a z-score of -0.182.
In the case of GCGUGAACACCUGAGGAUUTT against Rchy1, the z-score is reported as -0.323.
For GGAGAAGAGAUCCCUGAACTT against Neurod2, the z-score was -0.491.
With CCAUUUACCCAUGCGGCUATT against Creb3l2 the z-score was -1.94.
For GGAAUCAAAGGUCAAGCCATT against Rnf181, the z-score was 2.17 (active).
With CGGCUAAGGAAAAAUGUGATT against Nr1h4 the z-score was -1.26.
For GCUUGAUCAACAAGUGGAGTT against Nup62, the z-score was -2.13 (active).
CCGUGACGAGCUUGUGGUUTT against Ap3b2 gave a z-score of 0.788.
Sequence GGCAGAAACCCUUCUAUGUTT against Bmp8a has a z-score of -1.55.
In the case of GCCACUUGUGCUAAGCUGUTT against Ager, the z-score is reported as -0.768.
In the case of GGAAAUUUUUCGCAUGACCTT against Ddx39b, the z-score is reported as -2.13 (active).
For GCUCCUACAAAACAUCCGATT against A130079P16Rik, the z-score was -2.12 (active).
GGCAUCCAGACAAGUGAUGTT against Zer1 gave a z-score of 0.699.
In the case of GGAAGAGUGCGUUUACCUUTT against Rrp12, the z-score is reported as 0.388.
With GGGAGAAUUUUUGUGCAAGTT against Capza3 the z-score was 0.437.
Sequence ACUGUUUAAUCACUGUGGUTT against Olfr891 has a z-score of -0.994.
CCUGUGUUUCAGUUUGGUATT against Clptm1l gave a z-score of 0.549.
CCUGGUGCUUCGUAAUUACTT against Cyp11a1 gave a z-score of -1.03.
In the case of GCUAGUGUGAUACCAUUUATT against Nab1, the z-score is reported as 1.63.
In the case of CCGUACAUAUGGUGAUCCATT against Rtn1, the z-score is reported as -0.162.
In the case of GGAAGACCUUGAAUUCCAGTT against Tspan31, the z-score is reported as 2.87 (active).
With “GGAUAGAUUUUAGGUAUUGTT against Htr5b” the z-score was -0.475.
In the case of “CGACUAGAGUUGUGUGAUATT against Uqcrh”, the z-score is reported as 0.834.
For GGAACUUUUCAUCCUGAAGTT against Fgl1, the z-score was 0.0919.
In the case of GGAGCUCUUUGAGUACAUCTT against Ift46, the z-score is reported as 2.48 (active).
With GGAUGAUUAUUGGAGCUAUTT against Vtn the z-score was 0.128.
Sequence GGCAGUUAUCUCCUAAUGCTT against Zfp934 has a z-score of -0.383.
CCUUGAGUACUUAUUGCGUTT against Chac1 showed a z-score of 0.934.
GGAGAAGGUGACUUAAUAGTT against 9430077A04Rik showed a z-score of 0.76.
Work on GGCAAAGAUUCCAAAAGAGTT against Bsdc1 yielded a z-score of -1.59.
With GGGAAUGCUUAUGUAGGCATT against Aldh3b1 the z-score was -1.03.
Sequence GGAGCUGUCUAAUCAUAAUTT against Clasp2 has a z-score of -0.109.
CGGUGACGACGGAAUUCUATT against Cpne4 gave a z-score of -1.42.
In the case of GCAGAUCAGUUGGUACAAGTT against Acss3, the z-score is reported as 0.0616.
In the case of GGUUAUUAAGGAUAAACUGTT against Cops5, the z-score is reported as 2.28 (active).
With GGUGUUGAGUGCACUACUGTT against Nckap5l the z-score was -2.2 (active).
With GGACUUCUAGAGAAGAAGCTT against Gpn2 the z-score was 0.0803.
For GGCACACUUGAGAAGACACTT against Cul5, the z-score was -0.601.
In the case of GAUGGUCCAGAGCGACUUCTT against Pou3f3, the z-score is reported as 2.14 (active).
In the case of GCGACUUCAGAUUUCAUUATT against Srsf2, the z-score is reported as -0.439.
With GCGAUGAGAUUGUUGCUGUTT against Ttc33 the z-score was 2.32 (active).
Work on GGUUCUUCCCACAGAAGACTT against Pggt1b yielded a z-score of 0.176.
In the case of GCCAGAAUCUGUUGUGAACTT against Gfpt1, the z-score is reported as 0.0747.
GGCGAUUUCAACUGAAAAUTT against Jakmip1 showed a z-score of 0.548.
GGAUGUUGAUUUUCAUGGUTT against Grpel2 gave a z-score of 1.13.
Work on GCUAGAGUAUGAGAACUUCTT against Cdc14b yielded a z-score of 0.233.
In the case of GGACAAAGAAAAAGAUUCCTT against Stxbp6, the z-score is reported as -0.169.
GGACUACUCCAGAAAGCUUTT against Wdfy3 gave a z-score of -0.0605.
Work on GGAAUUUGAAGCUGUCACUTT against Spata2 yielded a z-score of -0.433.
With GGAAGUGAAGACCUUCUUCTT against St3gal4 the z-score was -0.898.
Sequence GGAGAUUGGCAUAGAGAAGTT against Myo5b has a z-score of 0.437.
With GCUGCUACGUGUUCAAGGUTT against Ctss the z-score was 0.00488.
Work on GGGCUAAAUUCAUGGGUUCTT against Timp1 yielded a z-score of 0.681.
Sequence CCCAGCUCAGGUUUCUAUGTT against Dact2 has a z-score of 0.0333.
For CCCAAUGACAAUAAAGACCTT against Mmp25, the z-score was -0.936.
For GGAGAUCUGCUCUAAUUAUTT against Eif1ax, the z-score was 2.21 (active).

Source: PubChem BioAssay AID1508600 (Functional Genomics Laboratory (NCATS/FGL), 2020)
